High-throughput results (PubChem)
TDP1 block = qHTS Assay for Inhibitors of Tyrosyl-DNA Phosphodiesterase (TDP1) | Tyrosyl-DNA phosphodiesterase 1 (Homo sapiens), Q9NUW8 | recombinant TDP1, AlphaScreen DNA substrate cleavage | AID 485290, 2010 | Potency, µM (titrated, usually from 130 µM), hits mostly inhibitors | actives 0.28% (n = 350,000); also: nearly all actives have a fitted effect of over 40% in size
Target sequence (Q9NUW8 whole entry, looked up): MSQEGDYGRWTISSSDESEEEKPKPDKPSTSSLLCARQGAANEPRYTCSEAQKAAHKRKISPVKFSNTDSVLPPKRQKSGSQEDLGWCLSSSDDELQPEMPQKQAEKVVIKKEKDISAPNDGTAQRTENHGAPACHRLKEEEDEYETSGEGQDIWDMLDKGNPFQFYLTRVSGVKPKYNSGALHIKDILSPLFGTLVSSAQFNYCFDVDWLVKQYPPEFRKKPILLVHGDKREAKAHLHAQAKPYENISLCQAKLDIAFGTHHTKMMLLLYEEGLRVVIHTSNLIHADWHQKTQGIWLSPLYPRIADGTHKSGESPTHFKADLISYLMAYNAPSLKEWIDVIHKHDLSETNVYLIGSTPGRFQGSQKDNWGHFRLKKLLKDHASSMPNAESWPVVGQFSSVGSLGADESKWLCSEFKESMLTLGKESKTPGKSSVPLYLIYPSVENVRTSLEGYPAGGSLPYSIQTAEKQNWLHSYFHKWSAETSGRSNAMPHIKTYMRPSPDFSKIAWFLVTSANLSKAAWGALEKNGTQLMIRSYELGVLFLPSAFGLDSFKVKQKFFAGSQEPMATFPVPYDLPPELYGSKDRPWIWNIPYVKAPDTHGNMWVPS
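Compounds were preincubated with Tdp1 (1 nM final) for 15 min at room temperature before substrate (15 nM final) started a 5 min reaction; beads (10 ug/ml final) were then added for 10 min before AlphaScreen detection.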
BLM inh = qHTS Assay for Inhibitors of Bloom's syndrome helicase (BLM); recombinant BLM DNA unwinding, fluorescence dequenching; actives 0.2% (n = 350,000); Potency, µM (top dose mostly 56.1 µM), hits mostly inhibitors; also: nearly all actives have a fitted effect of over 35% in size
KDM4E inh = qHTS Assay for Inhibitors of Human Jumonji Domain Containing 2E (JMJD2E); actives 1.6% (n = 230,000); JMJD2E catalytic domain, FDH-coupled NADH fluorescence (FDH is formaldehyde dehydrogenase); Potency, µM (titrated, usually from 57.1 µM), most hits filed as inhibitors; active = well fitted inhibition curve with a large enough effect, not every such curve was filed as active; inconclusive = small, poorly fitted or top-dose-only effect, or another doubt; inactive = no such curve, though single readings can be large or run the other way; also: nearly all actives have a fitted effect of over 50% in size
RECQ1 inh-1 = qHTS Assay for Inhibitors of RecQ-Like Dna Helicase 1 (RECQ1) | actives 0.54% (n = 240,000) | Potency, µM (titrated, usually from 57.3 µM), actives largely listed as inhibitors | ATP-dependent DNA helicase Q1 (Homo sapiens), P46063 | AID 2549, 2010 | RECQ1 DNA unwinding, red fluorescence kinetic read; also: nearly all actives have a fitted effect of over 30% in size
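50 nM RECQ1T1 preincubated 15 min with compound in Tris pH 8.0 buffer with MgCl2, DTT, Tween-20 and 2.5 ug/ml poly(dI-dC); started with 200 nM TAMRA/BHQ-2 forked duplex and 2 mM ATP. Unwinding read as fluorescence (525/598 nm), two reads 2 h apart.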
APEX1 inh = qHTS Assay for Inhibitors of the Human Apurinic/apyrimidinic Endonuclease 1 (APE1); recombinant APE1, TAMRA/BHQ-2 abasic DNA cleavage fluorescence; DNA repair nuclease/redox regulator APEX1 (Homo sapiens), P27695; actives 0.35% (n = 350,000); Potency, µM (top dose mostly 65.8 µM), usual class: inhibitors; AID 2517, 2012; also: nearly all actives have a fitted effect of over 55% in size
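Incision of a quenched TAMRA/BHQ-2 THF abasic-site duplex (50 nM) by 0.75 nM APE1, after 15 min compound preincubation, measured as fluorescence increase over three 60 s reads. Values normalized to buffer, DMSO and NSC13755 control wells.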
KAT2A inh = qHTS Assay for Inhibitors of GCN5L2 | actives 0.21% (n = 390,000) | Potency, µM (series often up to 58.9 µM), actives largely listed as inhibitors | Histone acetyltransferase KAT2A (Homo sapiens), Q92830 | GCN5L2 HAT assay, ThioGlo1 CoA-SH fluorescence | AID 504327, 2011
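Free CoA generated was detected with ThioGlo1 (50uM) fluorescence at Ex340nm/Em540nm, read immediately and after 20 min at room temperature. Enzyme, 20 nM in HEPES pH 7.5 buffer, saw compounds 15 min before adding 75uM H3(1-25) peptide and 70uM acetyl-CoA.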
RECQ1 inh conf = Confirmation qHTS Assay for Inhibitors of RecQ-Like Dna Helicase 1 (RECQ1). actives 28% (n = 610). shares compounds with RECQ1 inh-1. Potency, µM (top dose mostly 229 µM), hits mostly inhibitors. AID 2708, 2010. RECQ1 helicase DNA unwinding, fluorescence; also: nearly all actives have a fitted effect of over 45% in size
RECQ1 ADP FP = Counterscreen for RECQ1 Inhibitors: ADP Fluorescence Polarization Displacement Assay; shares compounds with RECQ1 inh-1; Potency, µM (highest dose often 228 µM), most hits filed as inhibitors; ADP fluorescence polarization displacement counterscreen; actives 27% (n = 530); also: nearly all actives have a fitted effect of over 45% in size
RECQ1 inh-2 = Confirmation qHTS Assay for Inhibitors of RecQ-Like Dna Helicase 1 (RECQ1) - Round 2 Cherry Picks; shares compounds with RECQ1 inh-1; recombinant RECQ1 DNA unwinding, red fluorescence; Potency, µM (doses to about 119 µM), actives largely listed as inhibitors; actives 15% (n = 1,100); AID 504841, 2011; also: nearly all actives have a fitted effect of over 50% in size
Hits are given with their value; [ ] = remark or other dose. The sample as a whole holds a higher share of hits than the screen did. Unless noted, calls follow the shape of the dose curve; as a rule, active = well fitted curve in the direction sought with a large enough effect; inconclusive = small, poorly fitted or top-dose-only effect, or another doubt; inactive = no such curve, though single readings can be large; an effect the other way counts as inactive or inconclusive.

For N=C1/C(=C\c2ccc(SCc3ccccc3)o2)C(=O)N=C2SC(CC(=O)N3CCOCC3)=NN12 the results were TDP1 block inactive, BLM inh inactive, KDM4E inh inconclusive, RECQ1 inh-1 inconclusive, APEX1 inh inactive, KAT2A inh inactive and RECQ1 inh-2 inactive.
Cc1ccc(OC/C(O)=C(\C#N)c2nc3ccccc3s2)cc1 was read as TDP1 block inactive, BLM inh inactive, KDM4E inh inactive, RECQ1 inh-1 inactive, APEX1 inh inactive and KAT2A inh inactive.
For COc1ccc([C@@H]2CC(=O)c3c(O)cc(O[C@@H]4O[C@H](CO[C@@H]5O[C@@H](C)[C@H](O)[C@@H](O)[C@H]5O)[C@@H](O)[C@H](O)[C@H]4O)cc3O2)cc1 the results were TDP1 block inactive, BLM inh inactive, RECQ1 inh-1 inactive, APEX1 inh inactive and KAT2A inh inactive.
For Cc1ccc(S(=O)(=O)NC(N)=NCCC[C@@H](N)C(=O)Nc2cc(C(F)(F)F)ccc2Cl)cc1 the results were TDP1 block inactive.
`O=C(O)c1cccc(N2C(=O)/C(=C/c3ccc(SCc4ccc(Cl)cc4)o3)SC2=S)c1` gave BLM inh inactive, KDM4E inh 22µM, RECQ1 inh-1 22µM, APEX1 inh 10µM, KAT2A inh 22µM and RECQ1 inh conf inactive.
For c1ccc(-c2ccc(N3CCCC4(CCNCC4)C3)cc2)cc1 the results were BLM inh inactive, RECQ1 inh-1 inactive, APEX1 inh inactive and KAT2A inh inactive.
CCC(C(=O)O)N1C(=O)/C(=C/c2cccn2C)SC1=S (stereo unspecified) was read as TDP1 block inactive, BLM inh inactive, KDM4E inh inactive, RECQ1 inh-1 inactive, APEX1 inh inactive and KAT2A inh inactive.
`Cc1ccc2nc(NC(=O)C3CCN(S(=O)(=O)c4cc([N+](=O)[O-])ccc4Cl)CC3)sc2c1` gave TDP1 block inactive, BLM inh inactive, KDM4E inh inactive, RECQ1 inh-1 32µM, APEX1 inh inconclusive, KAT2A inh inconclusive and RECQ1 inh-2 inconclusive.
For CC(C)C(=O)NC(=O)C1CCCN1C(=O)/C=C/c1ccccc1 (stereo unspecified) the results were TDP1 block inactive[21 µM], BLM inh inactive[12.4 µM], RECQ1 inh-1 inactive[11.5 µM] and APEX1 inh inconclusive.
For O=C(CSc1ccc(Cl)cc1)Nc1ccc(-c2nc3ccccc3[nH]2)cc1 the results were TDP1 block inactive, BLM inh inactive, KDM4E inh inconclusive, RECQ1 inh-1 28µM, APEX1 inh inactive, KAT2A inh inactive and RECQ1 inh-2 inactive.
